Bioassay records (PubChem BioAssay)
FBPA Giardia inh – qHTS Assay for Inhibitors of Fructose-1,6-bisphosphate Aldolase from Giardia Lamblia. purified Giardia FBPA. Potency, µM (highest dose often 59.6 µM), for the others: at the highest dose activity, negative = inhibition, hits mostly inhibitors. 290,000 tested, 0.71% active. A8B2U2. AID 2451, 2010; also: potency is read from the fitted curve at half-maximal effect; % is scaled to controls: 0 for no effect and ±100 for the full control effect; nearly all actives have a fitted effect of over 55% in size
Target sequence (A8B2U2 whole entry, looked up): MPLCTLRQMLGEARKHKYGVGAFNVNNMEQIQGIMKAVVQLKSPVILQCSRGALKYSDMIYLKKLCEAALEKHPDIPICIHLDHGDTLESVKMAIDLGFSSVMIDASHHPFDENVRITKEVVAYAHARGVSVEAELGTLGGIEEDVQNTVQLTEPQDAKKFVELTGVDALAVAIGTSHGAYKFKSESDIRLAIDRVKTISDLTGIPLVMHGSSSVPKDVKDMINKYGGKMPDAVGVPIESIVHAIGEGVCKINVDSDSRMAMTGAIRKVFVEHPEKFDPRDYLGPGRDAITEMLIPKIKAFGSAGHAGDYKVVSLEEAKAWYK
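40 nM FBPA preincubated 10 min at RT with compound (up to 57.5 uM final), then substrate plus GAPDH/TPI/NAD/arsenate coupling and diaphorase/resazurin added. Fluorescence read after 20 min at RT, 525/598 nm.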
Cycloheximide cs – Cycloheximide Counterscreen for Small Molecule Inhibitors of Shiga Toxin; 300,000 tested, 12% active; cell reporter, cycloheximide protein synthesis inhibition counterscreen; max response, %; in the data active = max response mostly above about 13%, no sharp cut-off; inactive = mostly below about 14%; also: read at 38.3 µM for the half of the compounds with a filed dose; 0% is about no effect
Shiga toxin inh – A qHTS for Small Molecule Inhibitors of Shiga Toxin | Vero cells, Shiga toxin protein synthesis inhibition reporter | inhibition, % at 38.7 µM | 290,000 tested, 9.2% active | AID 2315, 2010; in the data active = inhibition mostly above about 28%, no sharp cut-off; inactive = mostly below about 43%; also: 0% is about no effect
LmPK inh – qHTS Assay for Inhibitors of Leishmania Mexicana Pyruvate Kinase (LmPK). Potency, µM (titrated, usually from 57.5 µM), inactives show at the top dose activity change, negative = inhibition, hits mostly inhibitors. purified LmPK, Kinase-Glo ATP luminescence, 1 h. 290,000 tested, 0.37% active. Q27686; also: potency is read from the fitted curve at half-maximal effect; % is scaled to controls: 0 for no effect and ±100 for the full control effect
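ATP generated from ADP (0.1 mM) and PEP (0.5 mM) by 0.1 nM LmPK over 1 h at room temperature (pH 7.2 imidazole buffer) was detected by coupled luciferase luminescence. Values were normalized to uninhibited and no-enzyme wells.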
NS1 inh – qHTS Assay for Inhibitors of Influenza NS1 Protein Function; Potency, µM (doses to about 46.1 µM), for the others: top-dose activity, positive = more growth; 270,000 tested, 0.4% active; calls by dose curve; also: potency is read from the fitted curve at half-maximal effect; actives are rising curves; nearly all actives have a fitted effect of over 50% in size
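Read-out: OD600 growth recovery of NS1-expressing budding yeast. Cells grown overnight at 30C in -URA glucose medium, washed, resuspended and diluted 1:100 in 2% galactose assay medium, pH 6.0. Same strain lacking NS1 served as positive control.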
Numbers without * were called inactive; ? = inconclusive; . = no result given; + = active, no number; [ ] = remark or other dose. Hits are enriched below; roughly 14% of the tested compounds scored in any of these assays. Unless noted, calls follow the shape of the dose curve; as a rule, active = well fitted curve in the direction sought with a large enough effect; inconclusive = small, poorly fitted or top-dose-only effect, or another doubt; inactive = no such curve, though single readings can be large; an effect the other way counts as inactive or inconclusive.

SMILES | FBPA Giardia inh | Cycloheximide cs | Shiga toxin inh | LmPK inh | NS1 inh
CCOC(=O)c1nc(NCc2ccccc2)sc1C | 17.2% | 62.6* | 89.1* | -10.6% | 5.4%
O=C(O)c1cnc2ccccc2n1 | -10.9% | -3.6 | -15.6 | 2.6% | -36.0%
Cn1c(CNC(=O)c2ccc(F)cc2)nc2ccccc21 | -1.3% | -1.1 | -3.1 | -2.8% | -1.0%
CC(C)(CO)CNC(=O)c1ccc(OC2CCN(C(=O)C3CC3)CC2)cc1 | 5.7% | -1.9 | 15.9 | -0.9% | 8.9%
COc1ccc(OC)c(/C=C/C(=O)c2ccc(Cl)cc2)c1 | -8.4% | 12.8 | 22.6 | -4.0% | -14.1%
O=C(c1ccccc1)c1ccc(N2CCNCC2)cc1 | 2.2% | 34.0* | + | -6.3% | -6.6%
COc1ccc(/C=N/NC(=O)c2ccc(Cn3cc([N+](=O)[O-])cn3)o2)cc1O | 2.3% | 13.0 | 10.4 | 4.2% | 14.0%
O=c1sc2ccccc2n1CCCOc1ccccc1 | . | 42.3* | 118.7* | -2.0% | -31.1%
O=C1NN(c2ccc(F)cc2)C(=O)/C1=C\c1cnn(-c2ccccc2)c1 | 1.6% | -1.3 | -3.4 | 1.3% | 2.4%
Cn1c(CO)cnc1SCc1ccc(Cl)cc1 | -27.4% | 20.3* | 24.7 | -3.4% | -7.4%
CC1CCN(c2nc3ccc(C(=O)NCCCN4CCCCC4)cc3s2)CC1 | 2.5% | 28.3* | 29.4* | -1.8% | -12.9%
N#CCc1cnc2ccccc2n1 | -23.0% | 18.3* | 68.9* | -1.8% | 5.4%
CCOc1ccc(Nc2ncnc(N)n2)cc1 | -11.4% | 17.8 | 45.0* | 2.6% | -8.7%
COc1ccc(CNc2ccc3c(c2)nc(C)n3C)cc1OC | -8.9% | 43.7* | 58.1* | 3.9% | -7.9%
CN=c1c([N+](=O)[O-])nn(-c2ccc3c(c2)OCCO3)n1O | -13.6% | 31.8* | 60.8* | -7.5% | 17.5%
CCOC(=O)c1cn2nc(Oc3ccc(OC)cc3)ccc2n1 | 1.4% | 9.3 | 26.8 | 5.0% | 4.8%
COc1ccc(S(=O)(=O)N2CCC(C(=O)N3CCN(C)CC3)CC2)cc1Cl | 5.9% | -4.6 | 20.2 | 1.6% | -2.2%
c1ccc(COc2ccc(CNCc3cccnc3)cc2)cc1 | 2.3% | 29.7* | 20.5 | -6.1% | 3.4%
CCc1ccc(NC(=O)C(=S)NC2CCCCC2)cc1 | -3.4% | 23.1* | 57.4* | -1.9% | -3.0%
CC1(C)Cc2c(cnn2-c2ccc(F)cc2)C(NC(=O)CCN2CCCC2=O)C1 (centres undefined) | 11.3% | 30.1* | 46.8* | -4.0% | -2.8%
O=C1c2ccccc2C(=O)N1CC(O)COc1ccccc1Cl (centres undefined) | -8.3% | 44.7* | 91.1* | 4.6% | -24.7%
Cc1cc(C)c(S(=O)(=O)Nc2ccc[nH]c2=O)c(C)c1 | 5.61µM* | 0.3 | 6.6 | 5.1% | 1.1%
CCOc1cc(/C=N/Nc2nc(-c3cccs3)c(NC(C)=O)s2)ccc1O | -26.0% | 19.7* | 27.2 | 0.9% | 9.6%
Cc1ccc(C(=O)c2ccc(C)cc2)cc1 | 1.0% | 40.4* | 78.8* | 0.4% | .
O=C(CC(=O)c1c(F)cccc1Cl)c1ccccc1O | -9.4% | 55.5* | 51.5* | 0.6% | -110.2%
SMILES | FBPA Giardia inh | Cycloheximide cs | Shiga toxin inh | LmPK inh | NS1 inh
CCN1C(=NCCc2c[nH]c3ccccc23)N[C@@H](c2ccccc2)[C@H](C(=O)OC)[C@H]1C | -13.0% | -1.3 | -9.1 | -6.4% | 0.2%
COc1ncc2nc(-c3cn(C)c4ccccc34)c(=O)n(C)c2n1 | -8.2% | . | . | . | .
Fc1ccccc1Nc1nc2ccccc2o1 | 2.6% | 45.0* | 97.5* | 15.8µM* | -31.1%
CCn1ccc(C(=O)Nc2ccccc2Cl)n1 | -1.6% | 40.9* | 63.3* | -22.8% | -5.0%
CN(C)S(=O)(=O)c1ccc(C(=O)OCCn2cnc3c2c(=O)n(C)c(=O)n3C)cc1 | 4.3% | -2.4 | -2.7 | 5.6% | .
CC(C)NC(=O)[C@@H]1C[C@H]1[C@@H](NC(=O)OCc1ccccc1)c1ccccc1 | -10.2% | . | . | . | .
CC(N)=NCCCC(N)C(=O)O (centres undefined) | 1.6% | . | . | . | -5.2%
Cc1sc2ncnc(N/N=C/c3ccc(O)cc3)c2c1C | -23.9% | 16.0 | 15.7 | -0.5% | -22.4%
CC(=O)Nc1ccc(NC(=O)c2ccco2)cc1 | 3.3% | 30.7* | 71.2* | 3.1% | 5.6%
CC1CC(C)CN(S(=O)(=O)c2ccc(C(=O)Nc3sccc3C(N)=O)cc2)C1 (centres undefined) | -2.9% | -1.1 | -2.2 | -0.2% | 2.8%
Cc1cc(C)nc(Sc2ccc(/C=C(\C#N)C(=O)Nc3ccccc3)o2)n1 | -2.3% | 14.8 | 14.1 | 5.8% | 0.5%
COc1ccccc1/C=C(/CC(=O)NCc1ccc2c(c1)OCO2)c1nc2ccccc2s1 | -1.0% | 20.5* | 67.2* | 0.6% | 1.6%
O=C1C(=O)N(Cc2cccnc2)C(c2cccc(O)c2)/C1=C(\O)c1ccc2c(c1)OCCO2 (centres undefined) | 3.6% | 24.5* | 74.2* | 0.6% | 7.3%
COc1ccc2oc(C)c(C(=O)c3ccc(C)cc3)c2c1 | 0.3% | 21.9* | 36.1* | 9.4% | -34.3%
NC(=O)C1CCN(c2nc3c(S(=O)(=O)c4ccccc4)nnn3c3ccccc23)CC1 | . | -3.9 | 4.9 | 8.8% | 1.4%
Cc1nnc(NC(=O)CSc2nccn2Cc2ccc(F)cc2)s1 | . | -8.0 | -2.4 | -6.8% | 13.0%
CCCCn1cnc2cc(NCc3ccncc3)ccc21 | -6.1% | 7.1 | 0.8 | 3.8% | -6.3%
COc1ccc(Cl)cc1NC(=O)c1ccco1 | -4.5% | -2.8 | -8.3 | -10.4% | -23.0%
CC(=O)c1ccc(Nc2ccc(-c3ccccc3C)nn2)cc1 | -11.3% | 54.6* | 106.6* | -6.5% | -9.6%
CCc1ccc(C(=O)C(C)OC(=O)Cc2n[nH]c(=O)c3ccccc23)cc1 (centres undefined) | . | 0.8 | -29.5 | 1.6% | 1.4%
Cc1cccc(NC(=O)CCC2CCN(C(=O)C3CC=CCC3)CC2)c1 (centres undefined) | . | 0.9 | -10.4 | -3.4% | -6.1%
NC1(C(=O)O)CCC1 | -4.7% | . | . | . | .
CCc1cc(=O)oc2c(C)c(OCC(=O)NC3CC(C)(C)NC(C)(C)C3)ccc12 | . | 1.4 | -7.9 | -1.0% | 0.6%
Cc1ccsc1C1Nc2ccccc2-c2nc3ccccc3n21 (centres undefined) | -22.2% | 76.1* | 132.3* | -7.6% | -32.2%
O=C1C2=C(C(=O)c3ccccc31)C1O[C@](c3ccsc3)(Cc3c1ccc1ccccc31)O2 | 3.7%[12.9 µM] | 32.5* | + | -5.0%[11.5 µM] | 3.2%
SMILES | FBPA Giardia inh | Cycloheximide cs | Shiga toxin inh | LmPK inh | NS1 inh
O=C(COC(=O)c1ccccc1Nc1cccc(C(F)(F)F)c1)NCc1ccco1 | -9.7% | 16.9* | 35.9 | 5.3% | -3.1%
c1ccc(CCNc2cnccn2)cc1 | 8.9% | 17.8* | 34.1* | -0.6% | -0.5%
COC(=O)c1ccc(NC(=O)C(=O)NCC2CCCO2)cc1 (centres undefined) | 2.1% | 0.4 | 13.4 | -2.5% | 11.1%
Cn1c2ccc(CC(=O)O)cc2c2cc(CC(=O)O)ccc21 | -1.4% | -1.9 | -11.0 | -10.5% | 2.1%
COc1ccccc1C(=O)Nc1ccc(NC(=O)C2CCCCC2)nc1 | -2.6% | 9.1 | 21.6 | -3.6% | 12.4%
CCn1cc(Br)c(C(=O)Nc2ccc(Cl)c(Cl)c2)n1 | -9.9% | 20.9* | 35.4* | 0.9% | -2.2%
